# Reference: the supplement of paper PMC6763611
# System: Plasmodium falciparum NF54
# Test: growth inhibition relative to untreated control; higher = more inhibition
# Details: 72 h
# How it was run: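 Ring-stage P. falciparum NF54 parasites at 1% hematocrit and 1% parasitemia were dispensed at 100 μL/well into dark 96-well half-area plates and given a single dose of test compound at 5 μM or 1 μM for 72 h at 37 °C. Incubation took place in minimal RPMI, either alone or supplemented with the chorismate end-products folate (2.2 μM), pABA (7.3 μM), pHBA (7.3 μM), tyrosine (111 μM), phenylalanine (90 μM) and tryptophan. Growth inhibition was determined with SYBR Green relative to untreated wells, using uninfected erythrocytes for background.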
# [1] = 1 µM, MM + chorismate end-products (CM screening medium)
# [2] = 5 µM, MM + chorismate end-products (CM screening medium)
structure (smiles),measurement,setting,value
Nc1c2c(nc3sc4c(c13)CCCC4)CCCC2,growth inhibition,[1],2.72%
same,growth inhibition,"1 µM, minimal medium (MM)",13.8%
same,growth inhibition,[2],52.3%
same,growth inhibition,"5 µM, minimal medium (MM)",13.1%
CO/N=C(\C(=O)OC)c1ccccc1CO/N=C(\C)c1cccc(C(F)(F)F)c1,growth inhibition,[1],98%
same,growth inhibition,"1 µM, minimal medium (MM)",96.6%
same,growth inhibition,[2],91.5%
same,growth inhibition,"5 µM, minimal medium (MM)",91.8%
Cc1cccc(C(=O)Nc2ccnc(N(C)C3CCN(CC(C)C)CC3)c2)c1,growth inhibition,[1],> 100%
same,growth inhibition,"1 µM, minimal medium (MM)",61.7%
same,growth inhibition,[2],94.8%
same,growth inhibition,"5 µM, minimal medium (MM)",92.4%
